Bioassay records deposited in PubChem by National Center for Advancing Translational Sciences (NCATS).
In the library only some 2.4% were active in any assay of this set; here they are far more common.
D2 ag-1: activates the human D2 dopamine receptor; activation, % (test concentration not listed); hit rate 0.084% among 360,000; DiscoveRx PathHunter D2 beta-arrestin, luminescence, 90 min; 100% = 57 uM dopamine signal; P14416; in the data active means activation above about 40%; inconclusive means between about 15% and that limit
Target sequence (P14416 whole entry, looked up): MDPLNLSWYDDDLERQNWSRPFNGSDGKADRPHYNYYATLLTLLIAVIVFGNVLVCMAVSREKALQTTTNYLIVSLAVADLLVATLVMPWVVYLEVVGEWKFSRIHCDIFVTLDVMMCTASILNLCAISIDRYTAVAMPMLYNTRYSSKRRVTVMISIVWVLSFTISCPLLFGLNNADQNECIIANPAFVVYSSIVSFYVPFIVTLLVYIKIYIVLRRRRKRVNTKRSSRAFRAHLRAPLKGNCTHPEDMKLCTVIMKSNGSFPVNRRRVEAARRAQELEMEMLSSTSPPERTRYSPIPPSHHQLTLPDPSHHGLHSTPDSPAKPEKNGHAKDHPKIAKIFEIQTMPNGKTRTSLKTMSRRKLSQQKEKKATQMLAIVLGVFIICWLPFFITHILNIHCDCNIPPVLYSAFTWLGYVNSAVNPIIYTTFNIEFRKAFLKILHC
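DiscoveRx PathHunter D2 beta-arrestin cells (2,100/well) attached overnight, then compound-stimulated 90 min at 37 C in HBSS/10 mM HEPES/0.1% Tween-20 buffer; beta-galactosidase complementation read by luminescence after 1 h at ambient temperature. Dopamine 57 uM final (EC100) as control.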
D2 antag: antagonists of human D2 dopamine receptor; AID 485344; inhibition, % at 10 µM; hit rate 2% among 340,000; HEK293 TREx D2 cells, calcium flux, dopamine EC80; P14416; in the data active means inhibition above about 30%; inactive means below that, where a call was filed; further: 0% is about no effect
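Compounds are added to dye-loaded, induced HEK293 T-REx cells coupled to calcium release via D2; after a 3 min kinetic read an EC80 dopamine stimulus is given and fluorescence is recorded for 3 more min.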
D2 PAM-1: human D2 receptor positive allosteric modulation; hit rate 0.23% among 360,000; DiscoveRx D2 beta-arrestin cells, luminescence, 90 min; 100% = 57 uM dopamine signal; potentiation, % (concentration not given with the values); P14416; in the data active means potentiation above about 50%; inconclusive means mostly about 30% to 49%
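D2 cells co-treated with compound plus 50 nM dopamine (EC20) for 90 min at 37 deg C to detect potentiation. Beta-arrestin recruitment was read as enzyme-fragment luminescence after 1 h at ambient temperature. Full response was set by 57 uM dopamine.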
D2 ag-2: agonists of human D2 dopamine receptor | AID 485358 | hit rate 0.53% among 340,000 | activation, % at 2 µM | HEK293 T-REx D2 cells, calcium flux agonist mode;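 active means activation over 3 SD above normal in the single-dose calcium agonist read, cut at about 30% in these data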; further: 0% is about no effect
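Tetracycline-induced HEK293 Trex cells with D2 receptor force-coupled to calcium signaling, plated overnight at 30 C and loaded with no-wash calcium dye. Calcium flux read kinetically for 180 s after compound addition; responses flag agonists.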
D2 PAM-2: positive allosteric modulators of human D2 dopamine receptor; P14416; HEK293 T-REx D2, calcium flux, EC20 dopamine potentiation; potentiation, % at 10 µM; hit rate 0.34% among 340,000; AID 485347;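 active means potentiation over 3 SD above the plate norm, cut at about 30% in these data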; further: 0% is about no effect
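Cells plated with tetracycline inducer and held overnight at 30 C; calcium dye loaded 30–90 min at room temperature; baseline taken, compound added and read 180 s; EC20 dopamine then added and read 180 s.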
An asterisk follows results filed as active; u = inconclusive; x = no result shown.

SMILES	D2 ag-1	D2 antag	D2 PAM-1	D2 ag-2	D2 PAM-2
Cc1ccc(-c2nc3ccccc3c(=O)n2O)cc1	-5.4	-10.8	0.7	-0.4	21.8
COc1cccc(N2CCN(C(=O)c3cnn(C(C)(C)C)c3C3CCN(C(=O)OC(C)(C)C)CC3)CC2)c1	x	x	x	-0.3	3.9
O=C(NCc1ccco1)c1cc([N+](=O)[O-])cc([N+](=O)[O-])c1	13.9	6.0	83.2*	0.0	2.8
CC1CCN(CCCOc2ccc(Br)cc2Cl)CC1	0.2	46.8*	-3.3	1.7	-34.1
Cc1nc([N+](=O)[O-])c(Br)n1CC(=O)c1ccc(F)cc1	-0.7	33.6*	4.2	0.5	8.0
O=C(CCNC(=O)c1ccccc1)NCC1CCCCC1	-3.2	7.2	-17.4	-0.1	-7.3
COc1cc(Br)c(CCNC(=O)c2ccco2)cc1OC	-2.3	36.5*	-6.0	0.2	-3.9
Cn1nccc1C(=O)NC1CCN(Cc2ccccc2)CC1	3.4	54.8*	-24.7	-0.3	-19.3
Cc1ccc(-n2ncc3c(=O)n(CC(=O)NCc4ccco4)cnc32)cc1	-0.9	9.5	-8.9	-0.9	31.2*
Cc1cc(C)n(-c2nc3ccccc3n3nnnc23)n1	-0.4	3.7	-1.6	-0.6	32.8*
O=C(NCC1CCCN(C2Cc3ccccc3C2)C1)c1cccs1 (stereo not given)	-1.4	-18.3	-37.1	1.8	5.9
CCOC(=O)CNC(=O)c1c(C)nn(C)c1Cl	-2.4	-6.8	-2.5	3.0	1.7
CC(C)C(NS(=O)(=O)c1ccc2c(c1)oc(=O)n2C)C(=O)NCCc1ccc(Cl)cc1 (stereo not given)	x	x	x	0.0	0.3
CN(C)CCN1C(=O)C(=O)/C(=C(/O)c2ccc(OCc3ccccc3)cc2)C1c1ccncc1 (stereo not given)	0.1	42.0*	-0.7	0.9	2.8
COc1ccc(C2/C(=C(/O)c3ccc(S(=O)(=O)N4CCOCC4)cc3)C(=O)C(=O)N2CCN2CCOCC2)cc1 (stereo not given)	-1.9	40.1*	-9.5	0.6	-8.1
CCN(CC)c1ccc(NC(=O)CN(C)S(=O)(=O)c2cccc3nsnc23)c(C)c1	x	x	x	0.6	9.5
CSc1ccc(CCNC(=O)c2sc3ncccc3c2-n2cccc2)cc1	x	x	x	-0.4	-8.1
CCO[C@H]1OC(C(=O)Nc2ccccc2)=C[C@@H](c2csc3ccccc23)[C@@H]1CCCO	-1.0	-17.1	-0.9	0.3	2.7
Cc1cc(Nc2ccc(Cl)cc2)n2cnnc2n1	x	x	x	-0.4	-4.6
CCSc1ccccc1C(=O)Nc1ccc(-c2nc3ccccc3s2)c(O)c1	x	x	x	0.8	-4.2
O=C(OCC(=O)N1CCCCC1)c1c[nH]c2ccccc12	-1.2	-14.6	8.8	0.6	68.5*
O=c1nc(Nc2cccc(Cl)c2)oc2cc(Cl)oc(=O)c12	-6.5	31.6*	2.6	-2.1	3.1
O=C1CC(N2CCOCC2)C(=O)N1c1ccccc1Cl (stereo not given)	-4.7	-11.2	-1.8	0.3	56.8*
COCCNC(=O)/C(C#N)=C/c1ccc(N2CCOCC2)o1	-3.5	-12.4	-24.8	13.4	-0.2
CN(Cc1ccccc1F)c1nc(-c2cccnc2)nc2ccccc12	-1.1	x	-19.7	x	x
SMILES	D2 ag-1	D2 antag	D2 PAM-1	D2 ag-2	D2 PAM-2
COC(=O)c1ccc(NC(=S)NCCC2=CCCCC2)cc1	-0.6	54.8*	-18.6	0.3	-15.5
COc1cc(C(CCN2CCCC2)c2c(OC)cc(OC)c3ccc(=O)oc23)cc(OC)c1OC (stereo not given)	0.7	33.0*	-15.8	0.4	-0.6
O=C(Nc1ccc(C(F)(F)F)cc1Cl)c1ccc(Cn2cc(Br)cn2)o1	2.3	37.2*	-6.5	1.7	-22.1
COc1ccc(/C=C2\SC(=O)N(CCNC(=O)Cn3[nH]c(=O)c4ccccc4c3=O)C2=O)cc1	-2.3	x	-4.7	x	x
CC1CC(C)CN(CCOCCSc2ccccc2)C1 (stereo not given)	-2.9	64.8*	-30.2	-1.1	-21.1
Cc1ccc(NC(=O)CCc2nnc3ccc(N4CCC(C)CC4)nn23)nc1	-3.1	32.0*	-9.2	-0.4	10.5
CCOc1ccc(C(=O)OCc2cc(=O)n3cc(C)sc3n2)cc1	x	x	x	-2.1	-3.5
O=C(C1=C[C@@H](c2coc3ccccc3c2=O)C[C@@H](OCCCCO)O1)N1CCOCC1	-4.1	62.1*	-8.5	0.3	13.0
CCOC(=O)c1cc(-c2ccccc2)n(-c2cccc(C(=O)Nc3cccc(SC)c3)c2)c1C	x	x	x	x	4.4
COc1cccc(CNS(=O)(=O)c2cc(Br)cc3c2N(C(C)=O)C(C)C3)c1 (stereo not given)	-1.3	39.9*	-12.7	0.2	-23.1
O=C1C(Cl)=C(NCCN2CCOCC2)C(=O)c2ccccc21	4.8	36.2*	11.4	0.8	-7.0
CSc1nsc2nc(=O)c(/C=C3\C(C)=Nc4ccc(C)cc43)c(N)n12	-4.9	3.6	-5.4	1.1	x
Cc1cc([N+](=O)[O-])nn1CC(=O)NC(C)c1ccccc1 (stereo not given)	-0.7	-21.3	-8.7	1.2	1.1
CCOc1ccc(NC(=O)CN(C)C(=O)CN2C(=O)c3ccc([N+](=O)[O-])cc3C2=O)cc1OCC	6.1	-20.0	56.6*	-0.9	5.5
CC(=O)N1CCN(S(=O)(=O)c2cccc(C(=O)Nc3ccc(C)cn3)c2)CC1	0.6	-2.1	3.4	0.0	1.8
COC(=O)c1cc(CN2CCN(c3ccccc3C)CC2)ccc1O	-3.5	57.9*	-20.9	-1.3	-12.7
Brc1cnc(N2CCCC2)nc1N1CCOCC1	-2.5	34.9*	-2.1	-0.3	4.4
CCN(CC)S(=O)(=O)c1cc(NC(=O)C(C)N2CCN(c3ccccn3)CC2)ccc1C (stereo not given)	4.4	15.3	4.9	35.5*	-20.6
CC(=O)c1ccccc1OCCCCN1CCCCC1	-5.4	58.5*	-4.8	1.6	-28.1
CCN(CC)CCNC(=S)Nc1ccc2nc3n(c(=O)c2c1)CCCCC3	-2.7	-13.4	-4.2	1.3	-5.4
O=C(NCC1CCCO1)c1cc(S(=O)(=O)Nc2ccc(Br)cc2)ccc1Cl (stereo not given)	2.1	52.5*	8.8	0.2	2.6
CC(CCc1ccccc1)NC(=O)COC(=O)c1ccc(S(C)(=O)=O)c([N+](=O)[O-])c1 (stereo not given)	-1.8	1.9	-5.7	0.0	-1.8
CCOc1ccc(CC(=N)C2=C(O)CC(C)(C)CC2=O)cc1OCC	-3.6	-16.0	-5.0	1.0	2.6
Cc1cccc(C(=O)NCc2nnc(SCC(=O)NC3CCCC3)n2C)c1	-4.1	12.0	2.3	0.2	2.5
O=C(/C=C/c1ccco1)Nc1cc(Cl)ccc1C(=O)O	-0.1	34.4*	-17.9	-1.5	8.5
COC(=O)C1=C(C(=O)OC)SC(=C2C(=S)C(C)(C)N(C(=O)CC(C)C)c3ccccc32)S1	-0.1	30.3*	-12.4	0.4	8.8
CCOc1ccc(N(C(=O)c2snc(C(N)=O)c2N)C(C)C(=O)NC2CCCCC2)cc1 (stereo not given)	5.7	17.8	-12.6	-2.9	x
CSc1nc(C(=O)N2CCCC(N3CCN(c4ccccc4C)CC3)C2)cs1 (stereo not given)	-0.8	39.0*	-32.3	1.5	-14.0
CCCC(=O)N1CCCC1(C)C(=O)NCCc1ccccn1 (stereo not given)	-1.9	x	-3.3	x	x
